Experimental data reported in PubChem BioAssay AID540317 (National Center for Advancing Translational Sciences (NCATS), 2011).
The campaign covered roughly 390,000 compounds. About 2,200 (0.56%) were called active. Not shown: some 3% with an inconclusive outcome. The call rests on the fitted dose curve; in most records, active means well fitted inhibition curve with a large enough effect; inconclusive means small, poorly fitted or top-dose-only effect; inactive means no such curve, though single readings can be large or run the other way. This excerpt belongs to a sample that is enriched for actives.

biological target: Chromobox protein homolog 1 (Homo sapiens) (UniProt P83916); test: HTS for Inhibitors of HP1-beta Chromodomain Interactions with Methylated Histone Tails; conditions: AlphaScreen HP1-beta / biotin-H3K9me3 peptide binding; series mostly up to 114 µM; activity change, negative = inhibition: at the top concentration; further: nearly all actives have a fitted effect of over 70% in size
Outline: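 HP1-beta protein (50 nM final) preincubated 30 min at room temperature with biotinylated H3(1-18)K9me3 peptide (50 nM) in PBS pH 7.4, 0.01% Tween-20, then compound added for 30 min. AlphaScreen streptavidin donor/nickel chelate acceptor beads (10 ug/mL final), 30 min dark, luminescence read.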
Potency means the concentration at half of the fitted maximal effect.

Sequence of Chromobox protein homolog 1 (Homo sapiens) (P83916 whole entry, looked up): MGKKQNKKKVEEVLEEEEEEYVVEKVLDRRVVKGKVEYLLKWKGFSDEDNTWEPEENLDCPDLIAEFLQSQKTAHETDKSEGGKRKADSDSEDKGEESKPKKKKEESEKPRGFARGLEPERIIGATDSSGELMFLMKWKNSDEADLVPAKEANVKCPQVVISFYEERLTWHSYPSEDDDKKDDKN

Potency, active:
O=C1CSC(=S)N1/N=C/c1ccc(O)c([N+](=O)[O-])c1 39.8 µM
Cn1nnc(NC(=S)NC(=O)c2ccccc2)n1 70.8 µM
O=C(O)c1ccccc1N=N/C(=N/Nc1cc(S(=O)(=O)O)ccc1O)c1ccccc1 10 µM
c1ccc(CSc2nnc(-c3ccco3)c(-c3ccco3)n2)cc1 39.8 µM
CCc1cccc(C)c1Nc1c(-c2ccc(N(C)C)cc2)nc2ncccn12 17.8 µM
Cc1cc([N+](=O)[O-])c(NC2CCCCC2)c([N+](=O)[O-])c1 15.8 µM
CCOc1ccc(-n2c(N)c(C(=O)NCC3CCCO3)sc2=S)cc1 (configuration not stated) 17.8 µM
Nc1ccc2nc3c(=O)[nH]c(=S)[nH]c3nc2c1 2 µM
CCCC1CCC(=NNC(=S)NCCc2ccccc2)CC1 (configuration not stated) 44.7 µM
COCCCn1c(Cc2csc(Nc3cccc(Cl)c3)n2)nnc1SCC(=O)OC1CCCCC1 50.1 µM
O=C(CN1CCN(c2ccc(O)cc2)CC1)Nc1cc(S(=O)(=O)N2CCOCC2)ccc1Cl 79.4 µM
C=CCn1c(=S)[nH]c2scc(-c3ccco3)c2c1=O 35.5 µM
COc1ccc(Br)cc1/C=N/Nc1ccc(S(=O)(=O)Nc2ccccc2C(=O)O)cc1[N+](=O)[O-] 22.4 µM
CC1CCCCC1NC(=O)CSc1nnc(-c2ccncc2)n1CCCN(C)C (configuration not stated) 28.2 µM

Activity change, negative = inhibition, inactive:
COc1ccc(-c2ccc(C3C4C=CCCC4(C)C(=O)N3Cc3ccccc3)c(F)c2)cc1OC (configuration not stated) 14.5%
Cn1c(CCCOc2ccc(Cl)cc2Cl)n[nH]c1=S -3.23%
Oc1ccc(Br)cc1C1C=C(c2ccc3c(c2)OCO3)NC(c2ccc(Cl)cc2)N1 (configuration not stated) 4.38% [at 57 µM]
COc1ccc(S(=O)(=O)NC(C)C(=O)N2CCCCCC2)cc1 (configuration not stated) 22.8%
CC(C)C12CN3CC(C(C)C)(CN(C1)C3c1ccc(OCc3ccccc3)cc1)C2=O (configuration not stated) 4.34%
Cc1ccc(OCC(=O)Nc2ccc(Cl)c(-c3nc4ccccc4[nH]3)c2)cc1C 41.1%
COc1ccc(-c2nc(SCC(=O)N3CCCCC3C)n[nH]2)cc1 (configuration not stated) 35.3% [at 57 µM]
OCCNc1ncnc2oc(-c3ccco3)c(-c3ccco3)c12 -0.766%
CNC(=O)[C@]1(C(F)(F)F)C[C@H](CCc2ccccc2)CCCO1 17.5%
O=C(CN1CCCCCC1)Nc1ccc(Br)cc1Br 121%
Oc1ccc(Cl)cc1C1C=C(c2ccc3c(c2)OCO3)NC(c2c(F)cccc2Cl)N1 (configuration not stated) 14.7%
COC(=O)c1cc(NC(=O)CCS(=O)(=O)c2cc(Br)cc3c2N(C(=O)C2CC2)CC3)cc(C(=O)OC)c1 15.5%
Cc1sc2nc(CC(N)=O)[nH]c(=O)c2c1-c1ccccc1 14.8%
CC1CC(C)CN(c2oc(-c3ccc(OCc4ccc(Cl)cc4)cc3)nc2C#N)C1 (configuration not stated) 10.1% [at 57 µM]
Cc1c(NC(=O)CCC2CCCCC2)cc(C(=O)N2CCOCC2)cc1[N+](=O)[O-] 59.7%
COc1cc(OC)c2c(c1C(CCN1CCCCC1)c1ccc(N(C)C)cc1)OC(=O)CC2c1ccc(N(C)C)cc1 (configuration not stated) -26%
Cc1n[nH]c(=O)n1-c1ccc(Oc2ccccc2)cc1 21%
COc1cccc(CNC(=O)Cn2c(=O)c3cccn3c3ccc(F)cc32)c1OC 83.2%
Cc1ccc(-c2onc(C)c2C)cc1S(=O)(=O)Nc1ccccn1 52.2%
COc1ccc(S(=O)(=O)Nc2cc3c(C(=O)OC(C)C)c(C)oc3c3ccccc23)cc1 11.2%
Cc1c(-c2nsc(NC(=O)c3cccc(Cl)c3)n2)nnn1-c1ccccc1C(F)(F)F 20.1%
O=C(CN1CCN(c2cccc(Cl)c2)CC1)Nc1ccc(S(=O)(=O)N2CCOCC2)cc1 24%
COc1ccc(NC(=O)CSc2nc3ncccc3[nH]2)c(OC)c1 58.9%
CC(C)Cn1c(=O)c2ccccc2n2c(-c3cccc(Cl)c3)nnc12 -1.29%
N#Cc1cc2[nH]c(=O)c(=O)[nH]c2cc1[N+](=O)[O-] 2.3%
CCOc1ccccc1N(C)C(=O)c1cc2c(s1)-c1ccccc1OC2 26.3%
COc1ccc(CN(Cc2ccccc2)C(=O)c2ccc(O)cc2)cc1COc1ccc(NC(C)=O)cc1 -7.39%
CCCCN1C(=O)/C(=C(/C#N)C(N)=O)c2ccccc21 23.7%
Cc1nnc(N2CCCC(C(=O)NCCN(C)C)C2)c2nn(-c3ccccc3)c(C)c12 (configuration not stated) 40.3%
Cc1ccc(C(=O)NCCSc2c(C)[nH]c3ccccc23)cc1C 8.02%
COc1ccccc1-c1nnc(C2CCN(C(=O)c3ccc(Cl)cc3)CC2)o1 47%
Cc1ccc(Cn2cc(CCC(=O)NCc3ccc(OC(C)C)cc3)c3ccccc32)cc1 25.4%
COc1ccc(Cl)cc1NC(=O)CN(C)C(=O)CNC(=O)C12CC3CC(CC(C3)C1)C2 9.71%
Cc1ccc(OCC(=O)Oc2ccccc2[N+](=O)[O-])cc1 20.1%
CCCCCCC1(C)NC(c2ccc3c(c2)OCO3)=CC(c2ccccc2O)N1 (configuration not stated) 0.409% [at 57 µM]
Cc1cc(NC(=O)CSc2ncc(C(=O)Nc3ccc(Cl)cc3)c(=O)n2C)no1 19.9%
COc1cccc(N2CC(NC(=O)/C=C\c3ccccc3)CC2=O)c1 (configuration not stated) 5.02%
Cc1cc(C)c(C=NNc2nc3c([nH]2)c(=O)n(C)c(=O)n3C)c(C)c1 8.59% [at 57 µM]
COc1ccc(C2/C=C\CN(Cc3ccco3)C(C)C(=O)N2Cc2ccc(F)cc2)cc1 (configuration not stated) 12.8%
COc1ccc(-c2onc(C)c2C)cc1S(=O)(=O)NCCc1ccccc1 17.1%
O=C(O)C1CC=CC2CCN(C3CCCCC3)C(=O)C21 (configuration not stated) 41%
COC(=O)C(CC(C)C)NS(=O)(=O)c1cc(Br)ccc1Br (configuration not stated) 30.3%
COc1ccc(CCNc2ncnc3c2cnn3-c2ccc(C)cc2)cc1 30.8%
Cc1ccc(-c2nc3ccccn3c2Nc2ccc(F)cc2)o1 17.1%
O=S(=O)(c1ccccc1)c1nc(-c2ccc(Cl)cc2Cl)oc1N1CCCCC1 -21.6% [at 57 µM]
COc1ccc(NC(=O)c2sc3nc[nH]c(=O)c3c2C)cc1 15.5% [at 57 µM]
CC1CCN(C(=O)c2ccc3c(c2)NC(=O)CN3)CC1 22.1%
COc1ccccc1CN1CCC(CNC(=O)c2cnn(-c3cccc(Cl)c3)c2C2CCN(C(=O)OC(C)(C)C)CC2)CC1 20.2%
